Results from PubChem BioAssay AID1347156 (National Center for Advancing Translational Sciences (NCATS), 2019).
Records with an inconclusive call do not appear. The source made the active and inactive calls. The call rests on the fitted dose curve; in most records, active means well fitted cell-killing curve with a large enough effect; inconclusive means small, poorly fitted or top-dose-only effect; inactive means flat fitted curve, though single readings scatter.

Assay: DAPI mCherry counterscreen qHTS for Zika virus inhibitors; further: nearly all actives have a fitted effect of over 55% in size
Details: Vero cells, DAPI nuclear count cytotoxicity, imaging 48-72 h, infected with Zika reporter virus, MOI 1; series mostly up to 32.6 µM
Outline: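 Vero cells (5,000/well), plated overnight, given compounds then recombinant ZIKV-mCherry at MOI 1 for 48-72 hrs at 37 degrees C; PFA-fixed, Hoechst-stained and imaged; nuclei counted and mCherry-positive cells scored as percent infection.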
Potency means the concentration at half of the fitted maximal effect.

SMILES	Potency
Oc1c(Cl)cc(Cl)c(Cl)c1Cc1c(O)c(Cl)cc(Cl)c1Cl	31.6 µM (active)
CC(C)c1cccc2c(-c3ccccc3)cc(-c3ccc(-c4ccc(C(=O)O)cc4)[nH]3)nc12	25.1 µM (active)
O=C(Nc1cccc(C(=O)Nc2ccc(S(=O)(=O)O)c3cc(S(=O)(=O)O)cc(S(=O)(=O)O)c23)c1)Nc1cccc(C(=O)Nc2ccc(S(=O)(=O)O)c3cc(S(=O)(=O)O)cc(S(=O)(=O)O)c23)c1	inactive
CCCCCc1ccc(/C=C/C(=O)Nc2cc(Cl)ccc2C(=O)O)cc1	35.5 µM (active)
O=C(O)c1ccccc1-c1c2cc(I)c(=O)c(I)c-2oc2c(I)c(O)c(I)cc12	inactive
CCOc1ccc(-c2ccc(Cn3c(CC(C)(C)C(=O)O)c(SC(C)(C)C)c4cc(OCc5ccc(C)cn5)ccc43)cc2)cn1	17.8 µM (active)
CCN(Cc1cccc(S(=O)(=O)O)c1)c1ccc(C(=C2C=CC(=[N+](CC)Cc3cccc(S(=O)(=O)O)c3)C=C2)c2ccccc2S(=O)(=O)[O-])cc1	inactive
N#CC1C(=O)Nc2scc(-c3ccc(-c4ccccc4O)cc3)c2C1=O (stereo unspecified)	8.91 µM (active)
O=C(O)C1(Cc2cccc(Nc3nccs3)n2)CCC(Oc2cccc(Cl)c2F)CC1 (stereo unspecified)	17.8 µM (active)
O=C(O)c1ccc(S(=O)(=O)N(Cc2ccc(OC(F)(F)F)cc2)c2ncc(C(F)(F)F)cc2Cl)cc1	25.1 µM (active)
N#Cc1ccc(N2N=C3c4ccc(C(=O)O)cc4CC[C@@H]3[C@@H]2C2CCCC2)cc1Cl	4.47 µM (active)
